{"source": "PubChem BioAssay (NCATS)", "note": "Records with an inconclusive call do not appear. Calls of active or inactive are those of the source. Calls follow the shape of the dose curve; as a rule, active = well fitted cell-killing curve with a large enough effect; inconclusive = small, poorly fitted or top-dose-only effect; inactive = flat fitted curve, though single readings scatter. % is scaled to controls: 0 for no effect and ±100 for the full control effect; potency is read from the fitted curve at half-maximal effect."}
{"assay": "qHTS of pediatric cancer cell lines to identify multiple opportunities for drug repurposing: Confirmatory screen for BT-12 cells (AID 1347112);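 also: viability read after 48 h of compound exposure; nearly all actives have a fitted effect of over 55% in size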", "details": "BT-12 rhabdoid tumor cells, viability; series mostly up to 45.9 µM; activity change, negative = cytotoxic: at the top concentration", "text": "Drug repurposing or repositioning has been offered as a strategy for drug development in oncology programs. This approach has special potential for childhood cancers and other rare or orphan diseases, where the expected return on new drug development has been a disincentive to pharmaceuticals.\nIn this project we exploit the poly-pharmacology of drugs to discover new indications via phenotypic screening of a panel of 19 well-characterized cell lines derived from solid tumors seen in children and adolescents. The goal is to identify approved drugs with previously unrecognized anticancer properties that has the potential to reveal new mechanisms and biological processes involved in carcinogenesis or drug resistance. We employed a titration-based paradigm (quantitative high-throughput screening or qHTS), where all compounds were tested at multiple concentrations for their effect on cell viability. Concentration-response curves (CRCs) were derived directly from the primary screen, and both potency and efficacy values were used to identify compounds with robust bioactivity profiles. We screened the NIH Chemical Genomics Center (NCGC) Pharmaceutical Collection (NPC) and Mechanism Interrogation Plate (MIPE) small molecule collections of approved and investigational compounds against these cell lines; and measured metabolically active cells after 48 hours of compound treatment as a proxy for cell viability.\nAssay Submitter: Nathalia J. Martinez, National Center for Advancing Translational Sciences, National Institutes of Health, Rockville, MD, USA; email: natalia.martinez@nih.gov\n[1] Shen, M et al. Quantitative high-throughput phenotypic screening of pediatric cancer cell lines identifies multiple opportunities for drug repurposing. Oncotarget 2017 Dec 19;9(4):4758-4772. PMID 29435139.\nThe cells were obtained from University of North Carolina (UNC), Pediatric Preclinical Testing Program (PPT), and Coriell Institute (CI).\nqHTS cell viability assay:\nCells were assayed in growth media at a density of 500-1,000 cells/well. Five microliters of cells were dispensed into 1,536-well, white, solid-bottom, TC-treated plates (Greiner Bio One) using a multidrop dispenser and incubated at 37 degrees C, 5% CO2, under a humidified atmosphere for 5 hours. Twenty-three nanoliters of compounds and controls (neutral control DMSO or positive control bortezomib at final concentration of 2.3 µM) were subsequently transferred by Kalypsys pintool. For primary screens, the MIPE collection was tested at 11-point dilutions (final concentrations range from 0.78 nM to 46 µM) and the NPC collection at 8-point dilutions (final concentrations range from 0.59 nM to 46 µM). Compounds tested in follow-up screens were assayed at 11-point dilutions. Cells were incubated for 48 hours, followed by addition of 3 µL of CellTiter-Glo (Promega). After a 15 min incubation at room temperature, samples were analyzed for luminescence intensity using a ViewLux High-throughput CCD imager equipped with clear filters."}
{"smiles": "CC(C)C[C@@H](C(=O)N[C@H](C(=O)OC1CCCC1)c1ccccc1)[C@H](O)C(=O)NO", "activity change, negative = cytotoxic": "-19.4% (inactive)"}
{"smiles": "CN[C@@H]1CN(c2ccc3c(=O)c(C(=O)O)cn(-c4nccs4)c3n2)C[C@@H]1OC", "Potency": "9100 nM (active)"}
{"smiles": "CC1(C)OC2CC3C4CC(F)C5=CC(=O)C=CC5(C)C4C(O)CC3(C)[C@]2(C(=O)CO)O1", "note": "(stereo not given in full)", "activity change, negative = cytotoxic": "-6.83% (inactive)"}
{"smiles": "C[C@@H]1O[C@@H](O[C@H]2CC[C@@]3(C)[C@H](CC[C@@H]4[C@H]3C[C@@H](O)[C@]3(C)[C@@H](C5=CC(=O)OC5)CC[C@]43O)C2)C[C@H](O)[C@@H]1O[C@H]1C[C@H](O)[C@H](O[C@H]2C[C@H](O)[C@@H](O)[C@@H](C)O2)[C@H](C)O1", "note": "(stereo in doubt)", "Potency": "170 nM (active)"}
{"smiles": "CCCC1OC2C[C@@H]3[C@H]4CCC5=CC(=O)C=C[C@]5(C)[C@H]4C(O)C[C@]3(C)[C@]2(C(=O)CO)O1", "note": "(stereo not given in full)", "activity change, negative = cytotoxic": "6.35% (inactive)"}
{"smiles": "CCC(C)SSc1ncc[nH]1", "note": "(stereo not given)", "Potency": "23300 nM (active)"}
{"smiles": "CC(C)CN(C[C@H](O)[C@H](Cc1ccccc1)NC(=O)O[C@H]1CCOC1)S(=O)(=O)c1ccc(N)cc1", "activity change, negative = cytotoxic": "-18.5% (inactive)"}
{"smiles": "NC(N)=Nc1nc(CSCCC(N)=NS(N)(=O)=O)cs1", "activity change, negative = cytotoxic": "-5.43% (inactive)"}
{"smiles": "C[C@@H]1[C@H](O)[C@@H](C)C=CC=CC=CC=CC=CC=CC=C[C@H](O[C@@H]2O[C@H](C)[C@H](O)[C@H](N)[C@@H]2O)C[C@@H]2O[C@](O)(C[C@@H](O)C[C@@H](O)[C@H](O)CC[C@@H](O)C[C@@H](O)CC(=O)O[C@H]1C)C[C@H](O)[C@@H]2C(=O)O", "activity change, negative = cytotoxic": "-12.7% (inactive)"}
{"smiles": "CC(C)(C)c1[nH]cnc1C=c1[nH]c(=O)c(=Cc2ccccc2)[nH]c1=O", "Potency": "202 nM (active)"}
{"smiles": "CC[C@]1(O)C[C@H]2CN(CCC3=c4ccccc4=N[C]3[C@@](C(=O)OC)(c3cc4c(cc3OC)N(C)[C@H]3[C@@](O)(C(N)=O)[C@H](O)[C@]5(CC)C=CCN6CC[C@]43[C@@H]65)C2)C1", "Potency": "147 nM (active)"}
{"smiles": "CC(=O)N1CCN(c2ccc(OCc3nn(C)c(C)c3-c3cccc4c(CCCOc5cc(C)c(Cl)c(C)c5)c(C(=O)O)n(Cc5cccnc5)c34)cc2)CC1", "activity change, negative = cytotoxic": "-9.56% (inactive)"}
{"smiles": "CC1=C[C@@H]2[C@@H]([C@@H](O)C[C@@]3(C)[C@H]2C[C@@H](C)[C@]3(O)C(=O)CO)[C@@]2(C)Cc3cnn(-c4ccccc4)c3C=C12", "activity change, negative = cytotoxic": "-7.04% (inactive)"}
{"smiles": "CC1CNc2c(cccc2S(=O)(=O)N[C@@H](CCCN=C(N)N)C(=O)N2CC[C@@H](C)C[C@@H]2C(=O)O)C1", "note": "(stereo not given in full)", "activity change, negative = cytotoxic": "-0.078% (inactive)"}
{"smiles": "Cc1ccc(C(=O)N(CCCN)[C@@H](c2oc3cc(Cl)ccc3c(=O)c2Cc2ccccc2)C(C)C)cc1", "Potency": "10.4 nM (active)"}
{"smiles": "O=C1Nc2ccc(I)cc2C1=Cc1cc(Br)c(O)c(Br)c1", "activity change, negative = cytotoxic": "3.74% (inactive)"}
{"smiles": "Cc1ccc(C(=O)N(CCCN)[C@@H](c2nc3cc(Cl)ccc3c(=O)n2Cc2ccccc2)C(C)C)cc1", "Potency": "759 nM (active)"}
{"smiles": "Cc1ccc2c(c1)C(=O)[C@]1(O)CCN(c3ccccc3)C1=N2", "activity change, negative = cytotoxic": "-11.8% (inactive)"}
{"smiles": "Cc1cccc(-c2[nH]c(C(C)(C)C)nc2-c2ccc3c(c2)OCO3)n1", "Potency": "11700 nM (active)"}
{"smiles": "COC(=O)[C@H](c1ccccc1Cl)N1CCc2sccc2C1", "activity change, negative = cytotoxic": "-0.679% (inactive)"}
{"smiles": "Cc1ccc(S(=O)(=O)Nc2nc3ccccc3nc2Nc2ccc3nsnc3c2)cc1", "activity change, negative = cytotoxic": "-12.5% [at 29.6 µM] (inactive)"}
{"smiles": "COc1cc(CNC(=O)CCCCC=CC(C)C)ccc1O", "activity change, negative = cytotoxic": "2.62% (inactive)"}
{"smiles": "Cc1ccccc1-n1c(Cn2nc(-c3cccc(O)c3)c3c(N)ncnc32)nc2cccc(C)c2c1=O", "activity change, negative = cytotoxic": "-12.5% (inactive)"}
{"smiles": "CCCCn1c(=O)n(Cc2ccccc2F)c(=O)c2[nH]c(Cc3ccc(NC(C)=O)cc3)nc21", "activity change, negative = cytotoxic": "-1.32% (inactive)"}
{"smiles": "C=CC(=O)Nc1cccc(Sc2nc(Nc3ccc(N4CCN(C)CC4)cc3)ncc2Cl)c1", "Potency": "23300 nM (active)"}
{"smiles": "C[C@@H]1C[C@H]2[C@@H]3CCC4=CC(=O)C=C[C@]4(C)[C@@]3(F)[C@@H](O)C[C@]2(C)[C@@]1(O)C(=O)CO", "activity change, negative = cytotoxic": "-8.86% (inactive)"}
{"smiles": "COc1cc2ncnc(Nc3cc(Br)c(O)c(Br)c3)c2cc1OC", "activity change, negative = cytotoxic": "-9.52% (inactive)"}
{"smiles": "CCN(CCO)CCCOc1ccc2c(Nc3cc(CC(=O)Nc4cccc(F)c4)[nH]n3)ncnc2c1", "activity change, negative = cytotoxic": "-21.3% (inactive)"}
{"smiles": "C=C1[C@H](n2cnc3c(=O)[nH]c(N)nc32)C[C@H](O)[C@H]1CO", "activity change, negative = cytotoxic": "6.96% (inactive)"}
{"smiles": "COC1CCC(C(=O)c2ccc3nc4c(cc3c2)CCCO4)CC1", "note": "(stereo not given)", "activity change, negative = cytotoxic": "-4.55% (inactive)"}
{"smiles": "COc1ccc(-c2ccc3ncc4c(c3c2)n(-c2ccc(N3CCNCC3)c(C(F)(F)F)c2)c(=O)n4C)cn1", "Potency": "7370 nM (active)"}
{"smiles": "CCC(=O)OCC(=O)[C@@]1(OC(=O)CC)[C@@H](C)C[C@@H]2[C@H]3CCC4=CC(=O)C=C[C@]4(C)[C@@]3(F)[C@@H](O)C[C@@]21C", "activity change, negative = cytotoxic": "-3.4% (inactive)"}
{"smiles": "CN(C)CCN(C)C(=O)c1ccc(NC(=O)Nc2ccc(-c3nc(N4CCOCC4)c4ccn(CC(F)(F)F)c4n3)cc2)cc1", "Potency": "18500 nM (active)"}
{"smiles": "CC(C)C[C@H](NC(=O)c1cc2ccccc2s1)C(=O)N1CCN(C(=O)[C@H](CO)NS(=O)(=O)c2ccc(Cl)cc2Cl)CC1", "Potency": "3.7 nM (active)"}
{"smiles": "CC(C)CN(C[C@@H](O)[C@H](Cc1ccccc1)NC(=O)O[C@H]1CO[C@H]2OCC[C@H]21)S(=O)(=O)c1ccc(N)cc1", "activity change, negative = cytotoxic": "-3.89% (inactive)"}
{"smiles": "CCC[C@H](N[C@@H](C)C(=O)N1[C@@H]2CCCC[C@H]2C[C@H]1C(=O)O)C(=O)OCC", "activity change, negative = cytotoxic": "-8.54% (inactive)"}
{"smiles": "CC1(C)CC(=O)c2c(C(F)(F)F)nn(-c3ccc(C(N)=O)c(NC4CCC(O)CC4)c3)c2C1", "note": "(stereo not given)", "activity change, negative = cytotoxic": "-8.32% (inactive)"}
{"smiles": "CN(C)CC[C@H](CSc1ccccc1)Nc1ccc(S(=O)(=O)NC(=O)c2ccc(N3CCN(Cc4ccccc4-c4ccc(Cl)cc4)CC3)cc2)cc1[N+](=O)[O-]", "activity change, negative = cytotoxic": "3.16% (inactive)"}
{"smiles": "CNC(=O)[C@H](CC1=CN=C2C=CCC=C12)NC(=O)[C@@H](CC(=O)NO)CC(C)C", "Potency": "2610 nM (active)"}
{"smiles": "CCC(=O)N1CCN(c2ccc(-n3c(=O)ccc4cnc5ccc(-c6cnc7ccccc7c6)cc5c43)cc2C(F)(F)F)CC1", "activity change, negative = cytotoxic": "-3.21% (inactive)"}
